Measurements: PubChem BioAssay (NCATS)
Records with an inconclusive call do not appear. Activity calls are given as the source filed them. Calls come from the whole dose curve; as a rule, active = well fitted cell-killing curve with a large enough effect; inconclusive = small, poorly fitted or top-dose-only effect, or effect the other way; inactive = flat fitted curve, though single readings scatter.

test system: HeLa; test: Primary qHTS to identify gynecologic anti-cancer compounds using libraries of approved drugs and bioactive compounds (AID 1345084); settings: Gynecologic cancer cell panel viability, ATPlite luminescence, 48 h; series mostly up to 57.5 µM; activity change, negative = cytotoxicity: at the top concentration; note: nearly all actives have a fitted effect of over 55% in size
Method in brief: (§1)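 Luminescence from the ATPlite ATP-monitoring reagent indicates viable cell number; lower signal means cytotoxicity. Cells received compound 16 h after seeding and were exposed for 48 h across five concentrations.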
% is set by controls: 0 for no effect and ±100 for the full control effect; potency is the fitted concentration of half-maximal effect.

| Compound | activity change, negative = cytotoxicity | Potency |
| --- | --- | --- |
| C1CN2CCC1CC2 | 16.9% (inactive) |  |
| CCC1(CC)C(=O)NC(=O)NC1=O | 0.265% (inactive) |  |
| CC(C)(C)OC(=O)c1ncn2c1[C@@H]1CCCN1C(=O)c1c(Br)cccc1-2 | 7.98% (inactive) |  |
| CN1C(=O)CN=C(c2ccccc2)c2cc([N+](=O)[O-])ccc21 | 5.08% (inactive) |  |
| CCOC(=O)C(c1c(O)c2ccccc2oc1=O)c1c(O)c2ccccc2oc1=O | 14.7% (inactive) |  |
| CNC(C)Cc1ccccc1OC (stereo not drawn) | -18% (inactive) |  |
| ClCc1cccc(Cl)c1 | 2.38% (inactive) |  |
| CC(CC(C(N)=O)(c1ccccc1)c1ccccc1)N(C)C (stereo not drawn) | 3% (inactive) |  |
| CC1Sc2c(C(=O)O)c(=O)c3cc(F)c(N4CCNCC4)cc3n21 (stereo not drawn) | 8.45% (inactive) |  |
| O=C(CBr)Nc1ccc(Cl)cc1C(=O)c1ccccc1F | -2.62% (inactive) |  |
| COP(=O)(OC)C(O)C(Cl)(Cl)Cl (stereo not drawn) | 2.42% (inactive) |  |
| C[C@H]1CNCCc2ccc(Cl)cc21 | 5.03% (inactive) |  |
| COc1cc(N)c(Cl)cc1C(=O)NC1CN2CCC1CC2 (stereo not drawn) | -1.26% (inactive) |  |
| COC(=O)C1=CCCN(C)C1 | 7.86% (inactive) |  |
| C[C@@H]1CN(C2CCC(C#N)(c3ccc(F)cc3)CC2)CC[C@]1(C(=O)O)c1ccccc1 (stereo partly drawn) | -0.324% (inactive) |  |
| CCOC(=O)NC(O)C(Cl)(Cl)Cl (stereo not drawn) | -4.56% (inactive) |  |
| OC(O)C(Cl)(Cl)Cl | 8.05% (inactive) |  |
| ClCCCN1CCN(c2cccc(Cl)c2)CC1 | -3.6% (inactive) |  |
| C#C[C@]1(O)C=C[C@H]2[C@@H]3CCC4=CC(=O)CC[C@@H]4[C@H]3CC[C@@]21CC |  | 12.6 µM (active) |
| O=c1[nH]c2cc(Cl)ccc2n1C1CCNCC1 | -2.61% (inactive) |  |

| Compound | activity change, negative = cytotoxicity | Potency |
| --- | --- | --- |
| O=C(O)Cc1ccccc1 | 2.49% (inactive) |  |
| CC(C)(O)C(Cl)(Cl)Cl | 0.006% (inactive) |  |
| C[N+]1(CCC(C(N)=O)(c2ccccc2)c2ccccc2)CCCCC1 | 4.89% (inactive) |  |
| CCc1ccc(C2CCNCC2)cc1 | 6.26% (inactive) |  |
| C[C@]12CC[C@H]3[C@@H](CCC4=CC(=O)CC[C@@H]43)[C@@H]1CC[C@@H]2O |  | 2.24 µM (active) |
| Cc1ccc(N=CN(C)C=Nc2ccc(C)cc2C)c(C)c1 | -1.6% (inactive) |  |
| COP(=O)(OC)OC=C(Cl)Cl | -0.625% (inactive) |  |
| CCN1CCCC1CNC(=O)C(O)(c1ccccc1)c1ccccc1 (stereo not drawn) | 4.95% (inactive) |  |
| CN(C)C(=O)Oc1cc(OC(=O)N(C)C)cc(C(O)CNC(C)(C)C)c1 (stereo not drawn) | -0.25% (inactive) |  |
| O=C1CN2CCOC2(c2ccccc2Cl)c2cc(Cl)ccc2N1 (stereo not drawn) | 0.848% (inactive) |  |
| COP(=S)(OC)Oc1ccc(Sc2ccc(OP(=S)(OC)OC)cc2)cc1 | 5.86% (inactive) |  |
| O=C(O)c1nn(Cc2ccc(Cl)cc2Cl)c2ccccc12 | 1.01% (inactive) |  |
| COCC(=O)N(c1c(C)cccc1C)C(C)C(=O)OC (stereo not drawn) | 11.6% (inactive) |  |
| NC(=O)OCCCc1ccccc1 | 15.4% (inactive) |  |
| CCN(CC)CCOC(=O)C(C)(c1ccccc1)c1ccccc1 | -5.04% (inactive) |  |
| CCOP(=S)(OCC)O/N=C(\C#N)c1ccccc1 | 10.5% (inactive) |  |
| O=C(CCCCl)c1ccc(F)cc1 | 4.62% (inactive) |  |
| C[N+]1(C)[C@@H]2CC[C@H]1CC(OC(=O)C(CO)c1ccccc1)C2 (stereo partly drawn) | -6.55% (inactive) |  |
| CC1=C2[C@H]3OC(=O)[C@@H](C)[C@@H]3CC[C@@]2(C)C=CC1=O | -3.86% (inactive) |  |
| Sc1ccccc1Cl | 0.648% (inactive) |  |

test system: Hek293T; test: as above; settings: Gynecologic cancer cell panel viability, ATPlite luminescence, 48 h, control line for the selectivity index; series mostly up to 57.5 µM; activity change, negative = cytotoxicity: at the top concentration
Method in brief: as §1

| Compound | activity change, negative = cytotoxicity |
| --- | --- |
| C1CN2CCC1CC2 | 5.19% (inactive) |
| CC(C)(C)OC(=O)c1ncn2c1[C@@H]1CCCN1C(=O)c1c(Br)cccc1-2 | -1.28% (inactive) |
| CN1C(=O)CN=C(c2ccccc2)c2cc([N+](=O)[O-])ccc21 | 16.6% (inactive) |
| CCOC(=O)C(c1c(O)c2ccccc2oc1=O)c1c(O)c2ccccc2oc1=O | 3.87% (inactive) |
| CNC(C)Cc1ccccc1OC (stereo not drawn) | 19% (inactive) |
| ClCc1cccc(Cl)c1 | 5.17% (inactive) |
| CC(CC(C(N)=O)(c1ccccc1)c1ccccc1)N(C)C (stereo not drawn) | 0.258% (inactive) |
| CC1Sc2c(C(=O)O)c(=O)c3cc(F)c(N4CCNCC4)cc3n21 (stereo not drawn) | -7.44% (inactive) |
| O=C(CBr)Nc1ccc(Cl)cc1C(=O)c1ccccc1F | 4.81% (inactive) |
| COP(=O)(OC)C(O)C(Cl)(Cl)Cl (stereo not drawn) | 0.973% (inactive) |
| C[C@H]1CNCCc2ccc(Cl)cc21 | -12.2% (inactive) |
| COc1cc(N)c(Cl)cc1C(=O)NC1CN2CCC1CC2 (stereo not drawn) | 3.06% (inactive) |
| COC(=O)C1=CCCN(C)C1 | 9.23% (inactive) |
| C[C@@H]1CN(C2CCC(C#N)(c3ccc(F)cc3)CC2)CC[C@]1(C(=O)O)c1ccccc1 (stereo partly drawn) | 8.73% (inactive) |
| CCOC(=O)NC(O)C(Cl)(Cl)Cl (stereo not drawn) | -16.4% (inactive) |
| OC(O)C(Cl)(Cl)Cl | 0.4% (inactive) |
| ClCCCN1CCN(c2cccc(Cl)c2)CC1 | 0.0077% (inactive) |
| C#C[C@]1(O)C=C[C@H]2[C@@H]3CCC4=CC(=O)CC[C@@H]4[C@H]3CC[C@@]21CC | 1.73% (inactive) |
| O=c1[nH]c2cc(Cl)ccc2n1C1CCNCC1 | -4.38% (inactive) |

| Compound | activity change, negative = cytotoxicity |
| --- | --- |
| O=C(O)Cc1ccccc1 | 6.38% (inactive) |
| CC(C)(O)C(Cl)(Cl)Cl | 2.1% (inactive) |
| C[N+]1(CCC(C(N)=O)(c2ccccc2)c2ccccc2)CCCCC1 | 0.0273% (inactive) |
| CCc1ccc(C2CCNCC2)cc1 | 2.89% (inactive) |
| C[C@]12CC[C@H]3[C@@H](CCC4=CC(=O)CC[C@@H]43)[C@@H]1CC[C@@H]2O | -1.5% (inactive) |
| Cc1ccc(N=CN(C)C=Nc2ccc(C)cc2C)c(C)c1 | 0.376% (inactive) |
| COP(=O)(OC)OC=C(Cl)Cl | -16.2% (inactive) |
| CCN1CCCC1CNC(=O)C(O)(c1ccccc1)c1ccccc1 (stereo not drawn) | -7.3% (inactive) |
| CN(C)C(=O)Oc1cc(OC(=O)N(C)C)cc(C(O)CNC(C)(C)C)c1 (stereo not drawn) | 12.3% (inactive) |
| O=C1CN2CCOC2(c2ccccc2Cl)c2cc(Cl)ccc2N1 (stereo not drawn) | 5.94% (inactive) |
| O=C(O)c1nn(Cc2ccc(Cl)cc2Cl)c2ccccc12 | 2.2% (inactive) |
| COCC(=O)N(c1c(C)cccc1C)C(C)C(=O)OC (stereo not drawn) | 18.3% (inactive) |
| NC(=O)OCCCc1ccccc1 | -0.764% (inactive) |
| CCN(CC)CCOC(=O)C(C)(c1ccccc1)c1ccccc1 | 13.9% (inactive) |
| CCOP(=S)(OCC)O/N=C(\C#N)c1ccccc1 | 1.56% (inactive) |
| O=C(CCCCl)c1ccc(F)cc1 | 7.29% (inactive) |
| C[N+]1(C)[C@@H]2CC[C@H]1CC(OC(=O)C(CO)c1ccccc1)C2 (stereo partly drawn) | 1.11% (inactive) |
| CC1=C2[C@H]3OC(=O)[C@@H](C)[C@@H]3CC[C@@]2(C)C=CC1=O | 10.1% (inactive) |
| Sc1ccccc1Cl | 6.65% (inactive) |
